# Reference: PubChem BioAssay (NCI)
# The panel holds about 83,000 compounds, 20% with a hit somewhere; the sample as a whole holds those more often.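 96-well plates, one dose, 48 hours. Percent growth reported; active if below 10.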 The source made the active and inactive calls.
# Test system: MDA-MB-468 breast
# Experiment: NCI-60 one-dose screen, 48 h (100 = growth as untreated, 0 = no growth, -100 = all killed)
# Details: 10 µM unless noted
row,SMILES,growth
1,O=C1OC2C(I)C3CC2C1C3c1ccccc1 (configuration not stated),91.5% (inactive)
2,CCN(CC)CCN1C(=O)c2c(c(C)c3c(oc4ccc(O)cc43)c2C)C1=O,47.5% (inactive)
3,N=C(N)c1ccc(-c2ccc(-c3ccc(Cl)c(Cl)c3)s2)cc1,-61.6% (active)
4,O=C(COc1ccc(-c2nc3ccccc3[nH]2)cc1)N=Nc1c(O)[nH]c2ccc(Cl)cc12,89.7% (inactive)
5,O=[N+]([O-])c1ccc(NS(=O)(=O)c2cc(Cl)ccc2Cl)c2ccccc12,23.6% (inactive)
6,CCOc1cc2ncc(C#N)c(Nc3ccc(OCc4cccc(F)c4)c(Cl)c3)c2cc1NC(=O)CC1CCSS1 (configuration not stated),-5.09% (active)
7,CSc1nc(N)c(CNC(C)c2ccccc2)c(=O)n1C (configuration not stated),97.4% (inactive)
8,C=C1C(=O)O[C@H]2[C@H]1CC/C(CNC(=O)c1cc3cc(OC)ccc3[nH]1)=C\CC[C@@]1(C)O[C@@H]21,-67.7% (active)
9,Cc1occc1-c1nc2s/c(=C/c3ccc(-c4cc(C(F)(F)F)ccc4Cl)o3)c(=O)n2n1,108% (inactive)
10,O=[N+]([O-])C1=C(c2ccccc2)SC=C(c2ccccc2)S1,72.7% (inactive)
11,O=C1c2cc3c(cc2-c2c1c1ccc(Cl)cc1c(=O)n2CCCN1CCOCC1)OCO3,31.6% (inactive)
12,CC1=NN(c2cccc(Cl)c2)C(=O)/C1=C\C=C\c1ccccc1,9.96% (active)
13,O=c1[nH]c(Sc2sc3ccc(Cl)cc3c2CBr)nc(=S)[nH]1,19.1% (inactive)
14,c1ccc(Nc2nc(-c3ccccn3)cs2)nc1,-14.6% (active)
15,CC[N+]1(CC)CC[N+]2(CCCC(C)CC2)CC1 (configuration not stated),108% (inactive)
16,CC(C)OC(=O)Nc1ccc(-c2nc(-c3cccc(OCCN4CCOCC4)c3)c(-c3ccnc(Br)c3)[nH]2)cc1,-1.08% (active)
17,COc1ccc(C(=O)c2cc3c(N)c(C(=O)Nc4ccccc4)sc3nc2C)cc1,3.89% (active)
18,O=S(=O)(NCCNc1cc(-c2cn(-c3ccccc3)nc2-c2cccc(O)c2)ccn1)c1ccc(Br)cc1,-28.5% (active)
19,CS(=O)(=O)c1nccc(-c2c(-c3ccc(F)c(OCCc4ccc(F)cc4)c3)nc3sccn23)n1,-52.2% (active)

row,SMILES,growth
1,O=C(Nc1cccc(C2=NCCN2)c1)c1ccc(-c2ccc(C(=O)Nc3cccc(C4=NCCN4)c3)cc2)cc1,62% (inactive)
2,O=C(/C=C/c1ccccc1)c1cccc(OCCCOc2cccc(C(=O)/C=C/c3ccccc3)c2)c1,93.9% (inactive)
3,CCCn1cnc2c(c1=N)C(c1ccc(F)cc1)c1sc3c(F)cccc3c1O2 (configuration not stated),58.4% (inactive)
4,O=C(Nc1ccc(F)cc1)c1ccccc1,98.3% (inactive)
5,N#C/C(=C/C=C/c1cccc(Cl)c1)S(=O)c1ccccc1 (configuration not stated),-46% (active)
6,O=C1C=CC2(NN=C(c3ccccc3)N2c2cccc(Cl)c2)C(Cl)=C1 (configuration not stated),71.7% (inactive)
7,COc1ccc(/C(C)=C(\c2ccc(Cl)cc2)c2ccc(OCCN)cc2)cc1,67.2% (inactive)
8,COc1cccc(C(Cc2ccccc2)Nc2ccccc2)c1OC (configuration not stated),111% (inactive)
9,COc1ccccc1/C=C/C(=O)c1nnn(-c2ccc(C(=O)O)cc2)c1C,74.5% (inactive)
10,CC(=O)N1N=C(c2ccc(Nc3nc(NCCO)nc(NCCO)n3)cc2)CC1c1ccc(Cl)cc1 (configuration not stated),105% (inactive)
11,CC[C@@H]1NC(=O)[C@H]([C@H](O)[C@H](C)C/C=C/c2ccc(CN3C(=O)C(C)=C(C)C3=O)cc2)N(C)C(=O)[C@H](C(C)C)N(C)C(=O)[C@H](CC(C)C)N(C)C(=O)[C@H](CC(C)C)N(C)C(=O)[C@@H](C)NC(=O)[C@H](C)NC(=O)[C@H](CC(C)C)N(C)C(=O)[C@H](C(C)C)NC(=O)[C@H](CC(C)C)N(C)C(=O)CN(C)C1=O,53.1% (inactive)
12,Cc1cc(N)ccc1-c1ccc(N)cc1C,97.5% (inactive)
13,COC(=O)c1nc(N)nc(C(=O)OC)c1C(=O)c1cccc2ccccc12,97.6% (inactive)
14,Nc1c(C(=O)Nc2cccc3ncccc23)sc2nc3c(cc12)CN(Cc1ccccc1)CC3,31.4% (inactive)
15,COc1cc(C(=O)/C=C/c2cccc(Nc3ccnc4cc(Cl)ccc34)c2)cc(OC)c1OC,-49.5% (active)
16,CNC(=O)c1cc(Oc2ccc3nc(NC(C)=O)sc3c2)ccn1,100% (inactive)
17,CCOC(=O)NCCCC(=O)NCCc1ccccc1,105% (inactive)
18,CCOC(=O)CNC,101% (inactive)
